TGFb inhibitor: inhibitors of TGF-b signaling; HepG2 CAGA-GFP TGF-b/SMAD3 reporter, GFP fluorescence, 18 h; TGF-beta stimulated, 500 pg/mL final; Potency, µM (top dose mostly 46.1 µM), without a hit: at the top dose activity, negative = inhibition, actives largely listed as inhibitors; hit rate 1.2% among 410,000; AID 588855; note: % is set by controls: 0 for no effect and ±100 for the full control effect; nearly all actives have a fitted effect of over 65% in size
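TGF-beta reporter screen: HEPG2 CAGA-GFP, 1% FBS, 500 pg/mL TGF-beta final, 18 h; per-cell GFP summed per well; curves fitted and categorized by class.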
HepG2 tox-1: counter-screen for TGF-b inhibitors: cytotoxicity in HepG2 cells; hit rate 0.76% among 410,000; Potency, µM (highest dose often 46.1 µM), without a hit: top-dose activity change, negative = cytotoxicity, actives largely listed as cytotoxic; HepG2 CAGA-GFP viability, ATP luminescence, 18 h
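CellTiter-Glo luminescence gave cytotoxicity after 18 hours at 37 degrees C. The cells were HepG2 CAGA-GFP in 1% FBS DMEM, stimulated with 500 pg/mL TGF-beta after compound addition. %Activity was normalised to no-cell wells (complete cell-killing) and DMSO (no toxicity), and curves were fitted and classified.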
HTT aggregate: reduces HttQ103-GFP aggregates in PC12 cells. PC12 HttQ103-GFP aggregates, Acumen cytometry, 40 h. hit rate 1.1% among 220,000. Potency, µM (top dose mostly 46.1 µM), inactives show top-dose activity change, negative = inhibition, most hits filed as inhibitors. AID 1688; note: % is set by controls: 0 for no effect and ±100 for the full control effect; nearly all actives have a fitted effect of over 60% in size
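Steps: seed 1500 PC12 HTTQ103-GFP cells/well; add tebufenozide, 100 nM final; add compound titration; add ATPLite reagent; quantify GFP aggregates by laser scanning cytometry.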
S2 tox: viability counter-screen for ATXN expression inhibitors; S2 cells (HEK-293 line with an ATXN2-luciferase reporter) viability, CellTiter-Fluor protease fluorescence, 24 h; Potency, µM (series often up to 56.7 µM), usual class: cytotoxic; hit rate 0.49% among 400,000; AID 651635; note: nearly all actives have a fitted effect of over 40% in size
HTT ATP protect: Huntington cell model cytoprotection by ATP luminescence; PC12 HTT-Q103 induced, cytoprotection, ATP luminescence, 40 h; Potency, µM (highest dose often 56.4 µM), for inactives: cytoprotection (ATP increase), hits mostly activators; hit rate 0.14% among 230,000; note: % of control where 0% means no effect; nearly all actives have a fitted effect of over 45% in size
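ATP quantification (ATPlite) reports survival of PC12 cells in which tebufenozide, 100 nM final, switches on Htt exon 1 with 103 glutamines linked to GFP; compounds are titrated.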
ATXN2 expr inh: ATXN2 expression inhibition | hit rate 0.72% among 360,000 | HEK-293 ATXN2-luciferase reporter, luminescence, 24 h | AID 1745845 | Potency, µM (titrated, usually from 57 µM), inactives show top-dose activity change, negative = inhibition, usual class: inhibitors; note: % is set by controls: 0 for no effect and ±100 for the full control effect; nearly all actives have a fitted effect of over 55% in size
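ATXN2-luciferase reporter cells (luciferase flanked by upstream and downstream ATXN2 gene portions) were treated 24 h at 37 °C with compounds at up to 57 uM. SteadyGlo luminescence gave expression; GF-AFC fluorescence gave viability.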
TGFb CAGA inh: TGF-b pathway inhibition, cherry-pick retest; shares compounds with TGFb inhibitor; HepG2 CAGA-GFP TGF-b reporter, GFP fluorescence, 18 h; cells stimulated with TGF-beta, 500 pg/mL; Potency, µM (series often up to 46.1 µM), without a hit: at the highest dose activity, negative = inhibition, most hits filed as inhibitors; hit rate 63% among 1,600; AID 720534; note: % is set by controls: 0 for no effect and ±100 for the full control effect; nearly all actives have a fitted effect of over 65% in size
HepG2 tox-2: counter-screen for TGF-b inhibitors: cytotoxicity in HepG2 cells; hit rate 27% among 1,600; HepG2 CAGA-GFP viability, ATP luminescence, 18 h; cells stimulated with TGF-beta, 500 pg/mL; shares compounds with TGFb inhibitor; AID 720535; Potency, µM (highest dose often 46.1 µM), for inactives: at the highest dose activity, negative = cytotoxicity, usual class: inhibitors; note: % is set by controls: 0 for no effect and ±100 for the full control effect; nearly all actives have a fitted effect of over 70% in size
TGFb CCL64 inh: TGF-b inhibition, CCL64 orthogonal assay; shares compounds with TGFb inhibitor; AID 720536; CCL64 CAGA-GFP reporter, TGF-b stimulated, GFP fluorescence, 18 h; hit rate 41% among 1,600; Potency, µM (series often up to 46.1 µM), without a hit: at the top dose activity, negative = inhibition, most hits filed as inhibitors; note: nearly all actives have a fitted effect of over 65% in size
TGFb COP inh: TGF-b inhibition validated with COP promoter | hit rate 3% among 1,600 | HepG2 COP-GFP TGF-b reporter, GFP fluorescence, 18 h; cells stimulated by added recombinant TGF-beta | shares compounds with TGFb inhibitor | AID 720537 | Potency, µM (highest dose often 46.1 µM), without a hit: top-dose activity, negative = inhibition, usual class: inhibitors; note: nearly all actives have a fitted effect of over 70% in size
Active calls of the source: *; i = inactive; ? = inconclusive; / = no result given; [ ] = remark or other dose. Compounds with a hit are over-represented: about 2.8% of the library has one in this group of screens. Calls come from the whole dose curve; as a rule, active = well fitted curve in the direction sought with a large enough effect; inconclusive = small, poorly fitted or top-dose-only effect, or another doubt; inactive = no such curve, though single readings can be large; an effect the other way counts as inactive or inconclusive. Potency is the fitted concentration of half-maximal effect.

SMILES	TGFb inhibitor	HepG2 tox-1	HTT aggregate	S2 tox	HTT ATP protect	ATXN2 expr inh	TGFb CAGA inh	HepG2 tox-2	TGFb CCL64 inh	TGFb COP inh
CCN(CC)C(=O)[C@H]1C[C@H](CC(=O)NCc2cccc(C(F)(F)F)c2)C(=O)N2CCc3c([nH]c4ccc(Cl)cc34)[C@]12C	10µM*	12.6µM*	/	?	/	?	?	?	25.9µM*	45.0%
CC(C)(C)OC(=O)[C@H]([C@@H]1N[C@@H](C(=O)O)C(C)(C)S1)N1C(=O)c2ccccc2C1=O	/	/	/	/	1.5%[10 µM]	/	/	/	/	/
O=C(O)c1cccc(CN2C(=O)c3ccccc3C2=O)c1	0.0%	2.7%	/	i	/	8.5%	/	/	/	/
CC(C)(C)n1ncc2c(=O)n(Cc3c(F)ccc(F)c3Cl)cnc21	4.1%	-32.8%	/	/	/	/	/	/	/	/
Cc1ccc(S(=O)(=O)N2CCN(CC(=O)N3CCCC3)CC2)c(C)c1	5.7%	3.5%	/	/	/	-17.4%	/	/	/	/
Cc1cccc2c1Oc1ccccc1[C@@H]2NC(=O)c1ccc([N+](=O)[O-])cc1	/	/	/	/	-3.8%[10 µM]	/	/	/	/	/
Cc1ccc(Cl)c(OCC(O)CNC(C)(C)C)c1 (stereo unspecified)	/	/	/	i	/	-8.2%	/	/	/	/
CCS(=O)(=O)c1ncc(Cl)c(C(=O)Nc2ccc(S(=O)(=O)N3CCCC(C)C3)cc2)n1 (stereo unspecified)	4.47µM*	4.47µM*	/	8.91µM*	/	8.91µM*	4.11µM*	5.17µM*	2.59µM*	7.31µM*
CCN1CCN(c2ccc(S(=O)(=O)N3CCCCC3)cc2NC(=O)c2ccc([N+](=O)[O-])o2)CC1	7.94µM*	-106.0%	/	/	/	?	10.3µM*	20.6µM*	16.4µM*	?
COc1ccc(O)c(C(=O)c2cc(C#N)c(=O)n(-c3ccc(Cl)cc3)c2)c1	18.8%	-11.2%	-13.3%[9.22 µM]	i	4.9%[10 µM]	/	/	/	/	/
COc1ccccc1C1CN(CC(=O)N[C@H]2CCCCNC2=O)Cc2ccccc2O1 (stereo partly specified)	/	/	/	i	/	/	/	/	/	/
COc1cccc(-c2csc(NC3OC(=O)c4c3ccc(OC)c4OC)n2)c1 (stereo unspecified)	11.2µM*	-22.9%	3.1%[9.22 µM]	?	-7.1%[10 µM]	80.9%	20.6µM*	-23.7%	?	21.8%
Cc1ccc(OC(C)C(=O)Nc2ccncc2)cc1C (stereo unspecified)	10µM*	-60.8%	/	i	/	?	?	?	1.1%	40.4%
O=C(C[C@@H]1C/C=C/CC[C@H](Cc2ccc(F)cc2)C(=O)O[C@H](c2ccccc2)CNC1=O)NCCO	-4.2%	-7.5%	/	i	/	-0.5%	/	/	/	/
O=C(Nc1ccc(Br)cc1)c1cccc(S(=O)(=O)Nc2cnc3ccccc3c2)c1	12.6µM*	-26.9%	?	i	18.1%[10 µM]	-17.2%	8.2µM*	?	23.1µM*	91.9%
O=C(Nc1ccccc1)c1ccc(-c2ccccc2C(F)(F)F)o1	?	-28.2%	13.7%	?	/	19.5%	/	/	/	/
COc1ccc(C[C@@H]2OC3(C=CC(=O)C=C3)O[C@H]2Cc2ccc(OC)cc2)cc1	2.82µM*	11.2µM*	/	/	/	?	2.31µM*	2.59µM*	0.82µM*	?
CC12C=C(/C=C/c3ccc(F)cc3)C(C)(C1)C(c1ccc(F)cc1)CC2=O (stereo unspecified)	/	/	/	/	6.7%[10 µM]	/	/	/	/	/
CN(C)c1ccc(C=Nc2cncc3ccccc23)cc1	-0.5%	1.6%	/	/	/	/	/	/	/	/
CCC1CCCCN1S(=O)(=O)c1ccc(NC(=O)c2nc(S(C)(=O)=O)ncc2Cl)cc1 (stereo unspecified)	4.47µM*	3.98µM*	/	12.6µM*	/	15.8µM*	3.66µM*	6.51µM*	2.06µM*	9.2µM*
NC(Cc1cnc[nH]1)c1csc(Nc2ccc(C(F)(F)F)cn2)n1 (stereo unspecified)	19.7%	-22.3%	/	i	/	-0.9%	/	/	/	/
CCSc1ccc([C@@H]2[C@@H]3C(=O)N(CC)C(=O)[C@@H]3[C@]3(C(=O)OC)CCCN23)cc1	?	-20.6%	/	i	/	8.4%	?	3.8%	-11.0%	-0.3%
CC(C)(C)c1ccc(S(=O)(=O)N2CCC(c3nc4ccc(Cl)cc4[nH]3)CC2)cc1	20µM*	-27.8%	?	i	-3.1%[1.9 µM]	?	16.4µM*	?	?	46.1%
O=C(NCc1nnc2n1CCN(Cc1cccc(C(F)(F)F)c1)CC2)c1ccncc1	/	/	/	i	/	/	/	/	/	/
CC(C)(O)C#Cc1ccc(CN2CCc3nnc(CNC(=O)c4cccc(F)c4)n3CC2)cc1	/	/	/	i	/	/	/	/	/	/
SMILES	TGFb inhibitor	HepG2 tox-1	HTT aggregate	S2 tox	HTT ATP protect	ATXN2 expr inh	TGFb CAGA inh	HepG2 tox-2	TGFb CCL64 inh	TGFb COP inh
COc1cc(CN2CCC3(CC2)CC3C(=O)Nc2ccc3sc(C)nc3c2)ccc1F (stereo unspecified)	/	/	/	i	/	/	/	/	/	/
COc1ccc(/C=C/c2nccc3ccccc23)cc1OC	?	-25.4%	/	/	/	/	/	/	/	/
O=C(Nc1ccc(S(=O)(=O)N2CCOCC2)cc1)c1ccc([N+](=O)[O-])o1	6.31µM*	-179.6%	-1.4%[9.22 µM]	?	31.6%[10 µM]	?	3.26µM*	13µM*	11.6µM*	?
O=C(Oc1c(CN2CCOCC2)cc(Cl)c2cccnc12)c1ccccc1Br	3.16µM*	-136.1%	?	?	-92.9%[10 µM]	/	-10.6%	?	?	1.2%
C[C@H]1Cc2c(COc3ccccc3)nc3c(c2CO1)CN(S(=O)(=O)c1ccc(C#N)cc1)CC3	/	/	/	/	-38.0%[10 µM]	/	/	/	/	/
O=C(Nc1cccc([N+](=O)[O-])c1)c1cc2ccccc2cc1O	3.98µM*	-39.2%	?	?	-71.2%[10 µM]	?	6.51µM*	4.11µM*	4.61µM*	61.5%
CO/N=C(\C)CCN1CCCc2nc(C)c(C)cc21	/	/	/	/	23.8%[10 µM]	/	/	/	/	/
CCOC(=O)c1c[nH]c(=S)n(-c2ccccc2)c1=O	?	3.2%	/	i	/	6.2%	/	/	/	/

Source: PubChem BioAssay (National Center for Advancing Translational Sciences (NCATS))
